HIV RNase H inh – inhibitors of HIV-1 reverse transcriptase RNase H; P04585; RT-RNase H RNA/DNA duplex cleavage, fluorescence; inhibition, % at 10 µM; actives 1.9% (n = 65,000); in the data active = inhibition above about 50%
RmlC RmlD mix – inhibitors of RmlC and RmlD coupled enzymes | RmlC/RmlD coupled enzyme inhibition, 384-well mixture HTS | inhibition, % at 5.5 µM | actives 0.39% (n = 110,000); in the data active = inhibition above about 30%, passing the limit was not always enough
RmlCD artifact – shows fluorescent artifact in RmlC/RmlD assay, dose-response counter-screen; AID 1696; actives 96% (n = 360); shares compounds with RmlC RmlD mix; calls only; RmlC/RmlD assay fluorescence artifact counter-screen; call rule not given here;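 also: compound alone with no enzyme and no substrates present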
Starred values were filed as active, the others as inactive; i = inactive; . = no result given; + = active, no number. This is one part of a sample in which hits are shown more often than they occur.

SMILES	HIV RNase H inh	RmlC RmlD mix	RmlCD artifact
COCCCNC(=O)c1ccc2nc3ccccc3c(=O)n2c1	-5	34*	+
CN(C(=O)c1ccno1)c1nnc(-c2ccccn2)s1	-11	+	+
O=C1N[C@@H](Cc2ccccc2)C(=O)N2[C@H]1C[C@]1(Br)c3ccccc3N(S(=O)(=O)c3ccc(F)cc3)[C@H]21	.	-13	.
Clc1cccc(-c2nn3c(-c4ccncc4)nnc3s2)c1	-9	.	.
Nn1cc(-c2ccccc2)nc1SCC(=O)N1CCN(S(=O)(=O)c2ccc3ccccc3c2)CC1	.	-11	.
COc1ccc(C2C(C#N)=C(N)SC(N)=C2C#N)cc1OC	30	10	.
COc1cc(-c2nnc3sc(C4CCCCC4)nn23)cc(OC)c1OC	-22	8	.
CCn1c(N)c(C(=O)NCc2cccnc2)sc1=S	-14	.	.
O=c1oc2c(CN3CCOCC3)c(O)ccc2c2c1CCC2	-6	100*	+
O=C(CSc1nnnn1C1CCCCC1)NCc1ccccc1	.	5	.
CCN(CC)C(=O)Cn1c(=O)n(-c2ccccc2)c(=O)c2c3c(sc21)CCC3	.	-8	.
COC(=O)c1c(C#N)c(N)nc2c1CCC2	-6	67*	+
N#Cc1c(N)n(CCNC(=O)c2cccs2)c2nc3ccccc3nc12	-11	37*	+
CCn1c(C)nc2cc(C(=O)N/N=C(\C)c3ccc(OC)cc3O)ccc21	.	.	+
COc1ccccc1-c1coc2c(CN3CCN(CCO)CC3)c(O)ccc2c1=O	1	40*	+
Cc1cc2c(c(=O)n1CCc1ccccc1)C(c1ccco1)C(C#N)=C(N)O2 (stereo not drawn)	.	7	.
Cc1ccnc(SCCn2c(Br)nc3c2c(=O)n(C)c(=O)n3C)n1	-6	.	.
O=c1cc(O)c2ccc(O)cc2o1	.	104	.
CNC(=O)c1cc2c(s1)-c1ccccc1CC2	.	.	+
CC(=O)c1c(C)oc2ccc(NS(=O)(=O)c3ccc(O)c(C(=O)O)c3)cc12	19	-17	.
COc1cc(Cl)c(C)cc1NC(=O)CNC(=O)Cn1cnc2ccccc2c1=O	.	11	.
COc1ccc(-c2cc(=Nc3ccc(C)cc3)c3ccccc3o2)cc1	.	14	.
COC(=O)c1cc(Cl)c(NC(=O)/C=C/c2ccc(Cl)cc2Cl)cc1OC	.	62*	+
COc1ccc(-c2oc3ncn4nc(COc5ccccc5)nc4c3c2-c2ccc(OC)cc2)cc1	36	117*	+
COc1ccc(/C=N/c2oc(-c3ccccc3)cc2C#N)cc1	.	1	.
SMILES	HIV RNase H inh	RmlC RmlD mix	RmlCD artifact
CCc1cc(=O)oc2cc(C)c(CN3CCCC(C)C3)c(O)c12 (stereo not drawn)	19	6	.
COc1ccc(-c2nnn(CCc3nn[nH]n3)n2)cc1	.	-12	.
CCOc1cc(-c2nc3c(C)cccn3c2NCC2CCCO2)ccc1O (stereo not drawn)	-9	44*	+
CCOc1ccccc1NC(=O)c1ccccc1-c1nc(-c2ccccc2OC)no1	-1	8	.
CCOc1cc(-c2nc3ccccn3c2NCC2CCCO2)ccc1O (stereo not drawn)	-8	14	.
CCOC(=O)c1c(NC(=O)CN2CCOCC2)sc2c1CC(C)(C)OC2	14	-13	.
CN(C(=O)C1CCCO1)c1nnc(-c2ccccn2)s1 (stereo not drawn)	8	162*	+
C=CCN(C(=O)COc1ccccc1)c1nnc(-c2ccncc2)s1	.	154*	+
O=C1N2CCSC2=NC1(NS(=O)(=O)c1ccccc1)C(F)(F)F (stereo not drawn)	0	-8	.
COc1ccc(-n2ncc3c(N4CCCCC4)ncnc32)cc1	-12	-7	.
CCC(C)(C)n1nnnc1CN1CCN(c2nc3cc(OC)ccc3cc2C#N)CC1	-14	-5	.
COc1ccc(C2OC34CCCCC3C(C#N)(C#N)C2(C#N)C(=N)O4)cc1 (stereo not drawn)	.	64*	+
CCCOc1ccc2c(C)c(CC(=O)OC)c(=O)oc2c1	-10	-9	.
CC1(C)Cc2nc(N3CCOCC3)c(C#N)cc2CO1	-8	-40	.
Cn1c(NC(=O)Cc2ccc(F)cc2)cc(=O)n(C)c1=O	-3	1	.
CN(C(=O)C1CCCO1)c1nnc(-c2ccncc2)s1 (stereo not drawn)	-1	161*	+
Cc1oc2c(CN3CCOCC3)c(O)ccc2c(=O)c1-c1ccccc1	1	39*	+
COc1ccc(-c2nnc(N(C)C(=O)c3ccno3)s2)cc1	.	22	.
CC(C)(C)N1C(=O)Cc2c1nc(N)c1c(N)nc(N3CCCCC3CO)c(C#N)c21 (stereo not drawn)	-19	35*	+
CCOc1c(Cl)cc(CNCC(C)C)cc1Cl	.	-14	.
COc1cccc(-c2cc(C(F)(F)F)n3nc(N)nc3n2)c1	-8	14	.
Cc1ccccc1N1C(=O)C(Cl)=C(N2CCN(c3ccccc3)CC2)C1=O	13	14	.
Cc1nc2c(c(=O)n1CCC1=CCCCC1)c1nc3ccccc3nc1n2/N=C/c1ccccc1	.	-5	+
COCCCn1c2nc3ccccc3nc2c2c(=O)n(Cc3ccc(Cl)cc3)cnc21	18	21	.

High-throughput results (PubChem)
